Compound activity (PubChem)
This is a sample that favours compounds with a hit; in the whole collection about 2.4% have one here.
POLH inh: qHTS for Inhibitors of Polymerase Eta; 390,000 tested, 1.2% active; recombinant Pol eta, fluorescent DNA replication assay; Potency, µM (doses to about 114 µM), most hits filed as inhibitors; DNA polymerase eta (Homo sapiens), Q9Y253
Target sequence (Q9Y253 whole entry, looked up): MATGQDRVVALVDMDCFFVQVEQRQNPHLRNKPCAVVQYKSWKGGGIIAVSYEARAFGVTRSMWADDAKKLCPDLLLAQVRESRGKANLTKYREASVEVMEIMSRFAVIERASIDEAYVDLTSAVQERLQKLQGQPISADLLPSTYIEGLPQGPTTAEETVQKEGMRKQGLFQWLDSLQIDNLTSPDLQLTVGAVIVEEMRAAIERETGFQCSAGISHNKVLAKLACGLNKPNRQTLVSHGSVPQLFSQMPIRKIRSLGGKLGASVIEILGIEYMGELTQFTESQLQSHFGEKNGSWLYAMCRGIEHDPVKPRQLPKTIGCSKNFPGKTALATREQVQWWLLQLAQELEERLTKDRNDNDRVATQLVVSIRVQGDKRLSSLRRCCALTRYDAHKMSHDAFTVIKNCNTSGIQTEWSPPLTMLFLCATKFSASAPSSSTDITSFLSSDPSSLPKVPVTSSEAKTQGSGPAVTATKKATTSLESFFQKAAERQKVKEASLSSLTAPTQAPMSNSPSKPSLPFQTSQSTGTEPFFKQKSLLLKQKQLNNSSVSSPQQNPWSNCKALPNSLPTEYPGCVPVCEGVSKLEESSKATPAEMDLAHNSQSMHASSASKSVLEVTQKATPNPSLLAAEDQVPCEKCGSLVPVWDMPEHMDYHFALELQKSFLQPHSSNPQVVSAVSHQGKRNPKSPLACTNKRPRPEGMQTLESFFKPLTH
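Pol eta (10 nM) was preincubated with compounds for 15 min at room temperature, after which fluorescent replication substrate (50 nM final) was added to start the reaction. Fluorescence was read kinetically at 0 and 10 min.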
L3MBTL1 block: qHTS Assay for the Inhibitors of L3MBTL1. Potency, µM (top dose mostly 57.1 µM), actives largely listed as inhibitors. 230,000 tested, 0.66% active. AID 485360, 2010. AlphaScreen L3MBTL1–H3K9me1 peptide binding; further: nearly all actives have a fitted effect of over 60% in size
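L3MBTL1 50 nM + b-AHA-H3(1-15)K9me1 75 nM, 30 min RT; compound added, 30 min RT; streptavidin donor/Ni-chelate acceptor beads 10 ug/mL each final, 30 min RT dark; AlphaScreen read.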
Pol beta inh: qHTS Assay for Inhibitors of DNA Polymerase Beta. P06746. Pol beta primer extension/strand displacement, fluorescence kinetic. Potency, µM (doses to about 114 µM), actives largely listed as inhibitors. 340,000 tested, 1.3% active. AID 485314, 2010
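Homogeneous kinetic assay of primer extension and strand displacement by 10 nM Pol beta, preincubated 15 min at room temperature with compound before 50 nM substrate (final) was added. Read at 0 and 10 min; four-parameter Hill fit.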
Pol kappa inh: qHTS for Inhibitors of Polymerase Kappa. DNA polymerase kappa (Homo sapiens), Q9UBT6. purified Pol kappa, fluorescent DNA synthesis assay, 10 min. Potency, µM (top dose mostly 107 µM), most hits filed as inhibitors. 400,000 tested, 0.53% active
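First, compounds were pin-transferred onto 10 nM Pol kappa. After 15 min at room temperature, substrate was added to 50 nM final. Fluorescence was then measured kinetically at 0 and 10 min.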
Pol iota inh: qHTS for Inhibitors of Polymerase Iota; DNA polymerase iota (Homo sapiens), Q9UNA4; Pol iota fluorescent replication assay, 10 min; Potency, µM (highest dose often 115 µM), usual class: inhibitors; 390,000 tested, 1% active
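Fluorescent replication assay read twice, at 0 min and 10 min after adding 50 nM (final) substrate. Enzyme (10 nM) and compounds were first incubated 15 min at room temperature; enzyme-free buffer wells were negative controls.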
Large screens that a line does not name were inactive. The call rests on the fitted dose curve; in most records, active means well fitted curve in the direction sought with a large enough effect; inconclusive means small, poorly fitted or top-dose-only effect, or another doubt; inactive means no such curve, though single readings can be large; an effect the other way counts as inactive or inconclusive.

CC12CCC(C(=O)NCc3ccccc3)(OC1=O)C2(C)C (configuration not stated)	L3MBTL1 block inconclusive
Cc1nnc(N/N=C/c2ccco2)n1N	Pol iota inh 10µM (no result: L3MBTL1 block)
CC(=O)N1CCOc2ccc(S(=O)(=O)NCCc3ccc(S(N)(=O)=O)cc3)cc21	none (no result: L3MBTL1 block)
O=C1C=C(c2ccccc2)OC(c2ccccc2)O1 (configuration not stated)	Pol beta inh 11µM
O=C(Nc1ccc(S(=O)(=O)Nc2nccs2)cc1)c1cc(-c2ccccc2Cl)nc2ccccc12	POLH inh 28µM, Pol beta inh inconclusive, Pol iota inh inconclusive
Cc1ccc2nc(-c3ccc(-c4ccccn4)s3)cn2c1	Pol beta inh 40µM, Pol iota inh inconclusive
COc1ccc(NC(=O)C2=C(C)Nc3nc(SCc4ccccc4C)nn3C2c2ccc(Br)cc2)cc1 (configuration not stated)	none (no result: L3MBTL1 block)
O=C(/C=C/c1ccc(O)c(O)c1)c1ccc(O[C@@H]2O[C@H](CO)[C@@H](O)[C@H](O)[C@H]2O)c(O)c1O	Pol kappa inh 0.189µM (no result: POLH inh, L3MBTL1 block, Pol beta inh, Pol iota inh)
CC(C)CC(=O)N1C/C=C\C[C@@H](c2ccc(Cl)cc2)N(Cc2ccc(Cl)cc2)C(=O)[C@@H]1Cc1ccccc1	none (no result: POLH inh, L3MBTL1 block, Pol beta inh)
COc1cccc(-c2cc(C(=O)Nc3cnn(Cc4ccc(F)cc4)c3)no2)c1	Pol iota inh 100µM
CCN(C(=O)COC(=O)/C=C/c1ccc(C)o1)c1c(N)n(Cc2ccccc2)c(=O)[nH]c1=O	none (no result: Pol beta inh)
COc1ccc2c(c1)OC(=O)CC2c1ccc2c(c1)OCO2 (configuration not stated)	none (no result: POLH inh, L3MBTL1 block, Pol beta inh, Pol iota inh)
Cc1cccc(CCNC(=O)c2ccc3c(c2)nc2n3CCOC2)c1	none (no result: L3MBTL1 block)
O=C(/C=C/c1ccc(Cl)cc1)NC(=S)Nc1ccccc1C(=O)O	POLH inh 56µM, Pol beta inh inconclusive, Pol iota inh inconclusive (no result: L3MBTL1 block)
CC1CCCCC1NCc1cccc([N+](=O)[O-])c1 (configuration not stated)	none
c1ccc(-c2csc3ncnc(Sc4nnnn4-c4ccccc4)c23)cc1	none (no result: POLH inh, L3MBTL1 block, Pol beta inh)
CC(/C=N/NC(=O)c1nnn(-c2nonc2N)c1CN(C)C)=C\c1ccco1	Pol kappa inh 79.4µM, Pol iota inh 20µM (no result: L3MBTL1 block)
COc1cc(OC)cc(C(=O)Oc2c(CN3CCOCC3)cc(Cl)c3cccnc23)c1	L3MBTL1 block 25µM
CC1=CCC2C(=O)N(C(C)c3ccccc3)C(=O)C2C1 (configuration not stated)	none (no result: L3MBTL1 block)
O=C(CN(CCc1c[nH]c2ccccc12)S(=O)(=O)c1ccccc1)N1CCCCCC1	none (no result: POLH inh, L3MBTL1 block, Pol beta inh)
Cc1ccc(/C([O-])=C(/C(=S)NCc2ccco2)[n+]2ccccc2)cc1	none (no result: POLH inh, L3MBTL1 block, Pol kappa inh, Pol iota inh)
O=S(=O)(O)c1cc(O)c2c(N=Nc3ccc(Nc4ccccc4)c4c(S(=O)(=O)O)cccc34)cc(S(=O)(=O)O)cc2c1	Pol kappa inh 3.16µM (no result: POLH inh, L3MBTL1 block, Pol beta inh, Pol iota inh)
CCCCNC(=O)CSc1nnc(Cc2ccc(Cl)c(Cl)c2)c(=O)[nH]1	Pol kappa inh 89µM, Pol iota inh inconclusive (no result: L3MBTL1 block)
COc1ccc(-c2cc(C(=O)Nc3cnn(Cc4ccc(F)cc4)c3)no2)cc1OC	none (no result: L3MBTL1 block)
CC(NS(=O)(=O)c1ccc(Cl)cc1)C(=O)NCc1ccco1 (configuration not stated)	Pol beta inh inconclusive, Pol iota inh 71µM (no result: L3MBTL1 block)
CCOC(=O)c1ccc(N2CSC3=C(C#N)C(c4ccc(OC)cc4OC)CC(=O)N3C2)cc1 (configuration not stated)	none (no result: L3MBTL1 block)
COc1ccc2c(c1)c(CC(=O)NCc1cc([N+](=O)[O-])ccc1O)c(C)n2C(=O)c1ccc(Cl)cc1	POLH inh 45µM, Pol beta inh 40µM, Pol iota inh inconclusive (no result: L3MBTL1 block)
OCc1ccnc2c(O)cccc12	none
COC(=O)c1sc(N)c(C(=O)OC)c1COC(=O)CCNS(=O)(=O)c1ccc(C)cc1	POLH inh inconclusive, Pol iota inh 89µM
Cc1ccccc1OCC(=O)NNC(=O)c1ccc(-c2ccccc2)cc1	Pol beta inh inconclusive, Pol iota inh 79.4µM
O=C(CSc1nc2nc(-c3cccs3)cc(C(F)(F)F)c2c(=O)[nH]1)Nc1ccc(F)c(F)c1	POLH inh 32µM, L3MBTL1 block 28µM, Pol beta inh 28µM, Pol kappa inh inconclusive, Pol iota inh inconclusive
Cc1nc2ncnn2c(C)c1CCC(=O)NCc1ccc(Cl)cc1	none (no result: L3MBTL1 block)
O=C(O)c1cccc(NS(=O)(=O)c2ccc(NC(=O)c3ccco3)cc2)c1	POLH inh 28µM
C[C@@H]1OC(OC2CC[C@@]3(C)C(CC[C@@]4(C)C3CC=C3C5CC(C)(C)CC[C@]5(C(=O)OC5OCC(O)[C@@H](O)[C@@H]5OC5O[C@@H](C)[C@H](O[C@H]6OC(CO)C(O)C(O)C6O)C(O)C5O)C(O)C[C@@]34C)C2(C)C)C(O)C(O)[C@H]1OC1OCC(O)C(O)[C@H]1O (some centres not stated)	Pol kappa inh 25µM (no result: POLH inh, L3MBTL1 block, Pol beta inh, Pol iota inh)
Cn1c(/N=C/c2c(O)ccc3ccccc23)nc2ccccc21	POLH inh 89µM, L3MBTL1 block 35µM, Pol beta inh 50µM, Pol iota inh 7.9µM
Nc1ccc2c(c1)C(=O)c1ccccc1C2=O	none (no result: Pol beta inh)
C/C(=N\Nc1nc(-c2cc(C)ccc2C)cs1)c1cc2c(ccc3ccccc32)oc1=O	Pol beta inh inconclusive, Pol kappa inh 79µM, Pol iota inh inconclusive
CCOC(=O)CSc1nnc(-c2ccccc2)o1	Pol iota inh inconclusive
COc1ccc(C(=O)CC(c2ccccc2)C2C(=O)CCCC2=O)cc1 (configuration not stated)	POLH inh 79µM, Pol iota inh inconclusive (no result: L3MBTL1 block)
O=C1C[C@@H](c2ccc(O)c(O)c2)Oc2c1ccc(O[C@@H]1O[C@H](CO)[C@@H](O)[C@H](O)[C@H]1O)c2O	Pol kappa inh 2.67µM (no result: POLH inh, L3MBTL1 block, Pol beta inh, Pol iota inh)
O=C(c1ccc2c(c1)N(Cc1cccc(F)c1)C(=O)c1ccccc1S2)N1CCOCC1	POLH inh inconclusive, Pol beta inh 50.1µM, Pol iota inh inconclusive (no result: L3MBTL1 block)
O=c1c(-c2ccccc2)nc2cnc(Nc3ccccc3)nc2n1Cc1cccs1	none (no result: POLH inh, L3MBTL1 block, Pol beta inh, Pol iota inh)
O=C(Nc1ccncc1)c1ccc(S(=O)(=O)Nc2ccccc2)cc1	none
COc1ccc(/C=C/c2cnc3ccccc3n2)cc1OC	none (no result: POLH inh, L3MBTL1 block, Pol beta inh)
CS(=O)(=O)N(CC(=O)NCc1ccco1)c1ccc(OCc2ccccc2)cc1	Pol beta inh 16µM, Pol iota inh inconclusive
